Measurements as given in PubChem BioAssay.
Activity calls are given as the source filed them.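 The calls were made as follows: active = inhibition over a set limit, the all-compound mean plus 3 SD, in both replicate runs; inconclusive = over that limit in just one replicate run; inactive = at or under that limit in both runs.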

Assay: RAM pathway blockade in budding yeast – dse1pr::URA3 reporter, 5-FOA selection, pilot screen (AID 869);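 also: 0% = DMSO wells with no growth and 100% = 10 µM 1-NA-PP1 with full growth; RAM network block rescues cells from 5-FOA so hits raise OD615 growth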
Conditions: S. cerevisiae dse1pr::URA3 5-FOA growth, OD615, 2 d; at 10 µM; hits give high values; strain carries analog-sensitive mutant Cbk1 kinase

inhibition, inactive:
CCCCn1c(CNC(=O)c2cccs2)nc2ccccc21 -0.215%
COC(=O)C1=C(C)NC(=O)CC1c1cccc(Cl)c1Cl (stereo not given) 2.15%
Cn1c(Cn2c(=O)sc3ccccc32)nnc1SCC(=O)NCCc1ccccc1 2.5%
Cc1ccccc1S(=O)(=O)Cc1ccc(C(=O)N2CCN(C3CCCCC3)CC2)o1 0.385%
Cn1c(C(=O)NC2CCCCC2)cc2c(=O)n(C)c3ccccc3c21 1.46%
O=c1oc(-c2cccs2)nc2sc3c(c12)CCCCC3 1.86%
CN(C)C(=O)N1CCC(C(=O)NCc2ccc(F)cc2)CC1 0.865%
Cc1cc(Nc2c(C)cccc2C)n2nc(C)nc2n1 2.33%
O=C1CC(Nc2ccc(N3CCOCC3)cc2)C(=O)N1c1ccccc1F (stereo not given) 1.53%
COc1cc(NC(=O)c2cc(C(C)C)on2)cc(OC)c1OC -0.755%
CN(C)CCNC(=O)c1ccc2c(c1)N(Cc1ccc(F)cc1)CCS2 0.835%
c1ccc2c(c1)nc1n2CCN1CCNC1CCCCC1 0.065%
COC(=O)c1ccsc1NC(=O)C1=COCCO1 0.91%
c1coc(-c2nc(-c3ccco3)c(-c3ccco3)nc2-c2ccco2)c1 2.14%
COc1cc2c(cc1OC)CN(C(=O)C(C)(C)C)CC2 -0.13%
CCOCN(C(=O)Cn1c(CO)nc2ccccc21)c1c(C)cccc1CC 2.68%
CC(C)OC(=O)c1nnc(Cc2ccc(F)cc2)o1 0.82%
CN(C)Cc1c(O)ccc2occ(C(O)c3ccccc3)c12 (stereo not given) 1.07%
COc1ccc(N2CCN(C3CC(=O)N(C)C3=O)CC2)cc1 (stereo not given) 1.95%
CC1CCN(c2nc(-c3ccncc3)nc3ccccc23)CC1 0.745%
Clc1ccccc1OCCN1CCCCC1 0.6%
CCOC(=O)C1=C(C)NC(C)=C(C(=O)OCC)C1C(=O)O 0.265%
CC(=O)Nn1cc2c(=O)n(C)c(=O)n(C)c2c1 1.68%
CCc1nnc(NC(=O)CCN2C(=O)CCC2=O)s1 0.52%
C/C(NCCN1CCOCC1)=C(\C#N)C(N)=O 0.795%
COc1ccc(CCNC(=O)CCn2c(=O)oc3ccccc32)cc1OC 1.47%
Cc1ccc(-c2nc(CS(=O)(=O)CC(=O)N3CCc4ccccc4C3)c(C)o2)cc1 0.555%
Cc1ccc(-c2nn3c(C)nnc3s2)cc1NC(=O)c1ccc(OC(C)C)cc1 0.855%
COc1ccc(C(=O)Nc2nncs2)cc1S(=O)(=O)N1CC(c2ccccc2)CC1=O (stereo not given) 0.92%
CC(C)CC(NS(=O)(=O)c1ccc2c(c1)oc(=O)n2C)C(=O)NC1CCCc2ccccc21 (stereo not given) 1.38%
O=C(NCc1cccs1)C1CCN(S(=O)(=O)c2cccc3cccnc23)CC1 -0.03%
Cc1sc2ncnc(NCc3ccco3)c2c1C 1.61%
CC(=O)Oc1cccc(N2C(=O)C3C(C2=O)C2C=CC3C23CC3)c1 (stereo not given) 0.125%
Cc1cc(N2C(=O)C3CC=CCC3C2=O)cc(C)c1Br (stereo not given) 2.22%
Cn1c(C(=O)N2CCC(C(N)=O)CC2)cc2c(=O)n(C)c3ccccc3c21 0.085%
COc1ccccc1N1CCN(C(=O)c2sc3nc(-c4ccc(F)cc4)cn3c2C)CC1 0.235%
CC(C)CNS(=O)(=O)c1ccc(S(=O)(=O)N2CCN(CCC#N)CC2)cc1 0.85%
CCCN1Cc2cccc(C(=O)Nc3ccc4c(c3)OCCO4)c2C1=O 1.35%
CCOC(=O)CN1CC23C=CC(O2)C(C(=O)NC2CCCCCC2)C3C1=O (stereo not given) 1.36%
Cc1nnc(NC(=O)CSc2nnc(Cc3cccn3C)n2C)s1 0.91%
